Source: PubChem BioAssay (National Center for Advancing Translational Sciences (NCATS))
Only some compounds are listed: those with a hit (about 5.9% of all), similar ones and a draw of the others.
GALK inhibitor = qHTS Assay for Inhibitors of Human Galactokinase (GALK); P51570; Purified GALK, Kinase-Glo residual ATP luminescence; Potency, µM (doses to about 57.5 µM), usual class: inhibitors; 270,000 compounds, 0.007% hits
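Luminescence from leftover ATP (Ultra-Glo luciferase/luciferin) served as read-out after a 1 h room-temperature reaction of 5 nM GALK with 35 uM ATP and 100 uM galactose.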
TrxR1 substrate = qHTS Assay for Substrates of Mammalian Selenoprotein Thioredoxin Reductase 1 (TrxR1): qHTS. Thioredoxin reductase 1, cytoplasmic (Rattus norvegicus), O89049. purified TrxR1 substrate turnover, NADPH consumption readout. Potency, µM (series often up to 114 µM). 390,000 compounds, 0.01% hits. AID 588456, 2011; note: nearly all actives have a fitted effect of over 50% in size
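Rat TrxR1, dispensed at 90 nM, was prereduced with 400 uM NADPH (final) for 5 min at ~22 deg C, then incubated with compound 15 min before 400 uM selenite. A first-read NADPH fluorescence drop versus no-compound background flagged substrates.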
TrxR1 inh = qHTS Assay for Inhibitors of Mammalian Selenoprotein Thioredoxin Reductase 1 (TrxR1): qHTS; recombinant rTrxR1, NADPH fluorescence consumption, selenite substrate; Potency, µM (top dose mostly 114 µM), most hits filed as inhibitors; 390,000 compounds, 1% hits; AID 588453, 2011; note: nearly all actives have a fitted effect of over 65% in size
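Rat TrxR1 (90 nM in the dispensed reagent) was pre-reduced with 400 uM NADPH for 5 min at room temperature, then incubated with compound for 15 min. After 400 uM selenite was added, NADPH fluorescence (Ex 340/Em 450 nm) was followed for 8 min.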
RORgamma inh = qHTS for inhibitors of ROR gamma transcriptional activity. Nuclear receptor ROR-gamma (Mus musculus), P51450. Drosophila S2 Gal4-RORgamma UAS-luciferase reporter, 20 h. Potency, µM (top dose mostly 53.6 µM), usual class: inhibitors. 310,000 compounds, 5.4% hits; note: nearly all actives have a fitted effect of over 60% in size
Target sequence (P51450 whole entry, looked up, the tested form may be a part): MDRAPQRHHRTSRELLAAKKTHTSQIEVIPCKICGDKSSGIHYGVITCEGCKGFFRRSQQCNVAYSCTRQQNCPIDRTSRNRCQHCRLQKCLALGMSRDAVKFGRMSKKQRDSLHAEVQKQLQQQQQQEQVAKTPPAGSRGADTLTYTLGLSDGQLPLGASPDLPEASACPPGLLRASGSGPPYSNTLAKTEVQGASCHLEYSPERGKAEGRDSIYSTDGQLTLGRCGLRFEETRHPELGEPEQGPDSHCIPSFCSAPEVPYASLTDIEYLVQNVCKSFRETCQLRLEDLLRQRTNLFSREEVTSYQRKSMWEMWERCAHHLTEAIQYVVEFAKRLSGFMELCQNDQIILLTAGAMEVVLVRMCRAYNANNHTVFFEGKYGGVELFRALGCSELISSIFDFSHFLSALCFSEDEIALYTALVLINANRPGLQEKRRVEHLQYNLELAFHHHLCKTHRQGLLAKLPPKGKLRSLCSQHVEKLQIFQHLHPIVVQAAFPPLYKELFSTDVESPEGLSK
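In this cell-based reporter format, copper sulfate (700 uM final) drives Gal4–ROR gamma fusion expression from a metallothionein promoter in Drosophila Schneider cells; compounds preincubated 1 hr, reporter read after 20 hr at ambient temperature.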
Gal4-VP16 FLuc = VP16 counterscreen qHTS for inhibitors of ROR gamma transcriptional activity; Drosophila S2 Gal4-VP16 UAS-luciferase, luminescence, 20 h; Potency, µM (titrated, usually from 53.6 µM), hits mostly inhibitors; 310,000 compounds, 3.5% hits; AID 2546, 2010;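 note: Gal4-VP16 expression switched on by copper sulfate through the metallothionein promoter; nearly all actives have a fitted effect of over 50% in size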
FBPA coupling cs = qHTS Assay for Inhibitors of Fructose-1,6-bisphosphate Aldolase from Giardia Lamblia: Coupling assay counterscreen; coupling enzyme system counterscreen, AmpLite Red fluorescence; activity change, negative = inhibition, % at 58.2 µM, hits read low; 290,000 compounds, 0.67% hits; in the data active = activity change below about -30%
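First, compound is pin-transferred into glyceraldehyde-3-phosphate coupling-enzyme reagent at 57.5 uM final and held 10 min at RT. Next, substrate, coupling system and AmpLite Red are added. After 20 min RT, fluorescence (525/598 nm) is read.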
Large screens that a line does not name were inactive. Unless noted, calls come from the whole dose curve; as a rule, active = well fitted curve in the direction sought with a large enough effect; inconclusive = small, poorly fitted or top-dose-only effect, or another doubt; inactive = no such curve, though single readings can be large; an effect the other way counts as inactive or inconclusive.

Nc1c(Cl)ncnc1NCCc1ccc(O)cc1	Gal4-VP16 FLuc 7.94µM
CC1(C)CCC(=O)C=C1Nc1ccc(F)c(Cl)c1	RORgamma inh inconclusive
COc1ccc(S(=O)(=O)N2CCCCCC2)cc1NC(=O)CC1OC(=O)c2ccccc21 (stereo not drawn)	none (no result: GALK inhibitor, RORgamma inh, Gal4-VP16 FLuc, FBPA coupling cs)
Cc1noc(C(F)(F)F)c1C(=O)NNC(=O)c1cccc(C(F)(F)F)c1	none
CCSc1nc(-c2ccccc2)nc(C(Cl)Cl)n1	RORgamma inh 1.3µM, Gal4-VP16 FLuc 10µM
C/C(=N\NC(=O)CCc1ccccc1)c1ccc(Br)cc1	none
CC1=C(C(=O)OCc2ccccc2)C(c2ccc([N+](=O)[O-])cc2)NC(=O)N1CCCC(=O)O (stereo not drawn)	none (no result: GALK inhibitor)
COCc1cc(S(=O)c2ccc(Cl)cc2)nc(C)n1 (stereo not drawn)	TrxR1 inh 14µM, RORgamma inh 4.5µM, Gal4-VP16 FLuc inconclusive
O=C(N/N=C\c1cn[nH]c1-c1ccc(Cl)cc1)c1cccs1	RORgamma inh inconclusive, Gal4-VP16 FLuc inconclusive
Nc1ncccc1C(=O)OCC(=O)NC1CCCCCC1	none (no result: GALK inhibitor, RORgamma inh, Gal4-VP16 FLuc, FBPA coupling cs)
CC(=O)c1sc(NC(=O)C2COc3ccccc3O2)nc1C (stereo not drawn)	RORgamma inh 7.1µM, Gal4-VP16 FLuc 10µM
COC(=O)c1ccc(/C=N/NC(=S)NC(C)C)cc1	RORgamma inh 2µM, Gal4-VP16 FLuc 7.1µM
COc1ccccc1C(=O)NCCC(=O)NCc1ccccn1	none (no result: GALK inhibitor, RORgamma inh, Gal4-VP16 FLuc, FBPA coupling cs)
Cc1ccc(C(=O)N/N=C/c2ccoc2)cc1C	RORgamma inh 13µM, Gal4-VP16 FLuc inconclusive
CCSC1(SCC)N=C(N)C2(C#N)C(c3ccc(F)cc3)C12C#N (stereo not drawn)	TrxR1 inh 32µM, RORgamma inh inconclusive, Gal4-VP16 FLuc inconclusive
COc1ccccc1NC(=S)NCCSc1ccc(C)cc1	RORgamma inh 13µM, Gal4-VP16 FLuc 11µM
CN(Cc1ccccc1)S(=O)(=O)c1ccc(NC(=S)NC(=O)C(C)(C)C)cc1	RORgamma inh 13µM, Gal4-VP16 FLuc inconclusive (no result: GALK inhibitor)
CCOC(=O)c1c(C)[nH]c(C(=O)COC(=O)CSC)c1C	none
C/C=C\C=C/C(=O)Nc1cccc(C2=NOC3(C2)C[C@@H](C(N)=O)N(C(=O)/C=C/C=C\C)C3)c1 (stereo partly drawn)	TrxR1 inh 7.08µM
CC1(C)CC2C1CCC1(C)OC2(C)CCC1O (stereo not drawn)	none (no result: GALK inhibitor, TrxR1 substrate, TrxR1 inh)
O=C(COC(=O)/C=C/c1ccccc1)NCc1cccs1	none (no result: GALK inhibitor, RORgamma inh, Gal4-VP16 FLuc, FBPA coupling cs)
Cc1ccc(C2CC2C(=O)NNC(=S)Nc2cccc(Cl)c2)cc1 (stereo not drawn)	none
CC(C)C(=O)NC(c1ccc([N+](=O)[O-])cc1)c1c(O)ccc2ccccc12 (stereo not drawn)	RORgamma inh inconclusive, Gal4-VP16 FLuc 12.6µM
O=C(NCCc1ccccc1)c1c[nH]c2ccc(S(=O)(=O)Nc3ccc(F)cc3F)cc2c1=O	none (no result: GALK inhibitor, RORgamma inh, Gal4-VP16 FLuc, FBPA coupling cs)
CCCC(=O)Nc1nc(C)c(-c2csc(Nc3cc(OC)ccc3OC)n2)s1	RORgamma inh inconclusive
O=C(O)Cn1c2ccccc2c2n[nH]c(=S)nc21	TrxR1 inh inconclusive
CN(C)c1ccc(C(=O)Nc2nnc(-c3ccc(Cl)cc3)o2)cc1	RORgamma inh 0.5µM, Gal4-VP16 FLuc 0.5µM
O=C(O)CCC(=O)Nc1ccc(OCC(=O)O)cc1	none
O=C(Nc1ccc(-c2nc3ccccc3s2)cc1)C1=COCCO1	RORgamma inh 2µM, Gal4-VP16 FLuc 4.5µM
O=C(Nc1nccs1)C1CC2CCC1C2 (stereo not drawn)	RORgamma inh 7.94µM (no result: GALK inhibitor)
CCCn1c(CC)nc([N+](=O)[O-])c1S(=O)(=O)c1ccccc1	TrxR1 inh 0.316µM, RORgamma inh 7.94µM, Gal4-VP16 FLuc 17.8µM
CCCc1nnc(NC(=O)c2nc(S(=O)(=O)Cc3cccc(C)c3)ncc2Cl)s1	TrxR1 inh inconclusive, RORgamma inh inconclusive, Gal4-VP16 FLuc inconclusive (no result: FBPA coupling cs)
